# Screening results as filed in PubChem BioAssay.
# HRas wt GTP bind: modulators of GTP binding to human HRas wildtype; P01112; GTP binding activity, % at 10 µM; 190,000 tested, 0.14% active; AID 759; GST-Ras wt beads, Bodipy-FL-GTP binding, flow cytometry; actives lie on both sides;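 active = GTP binding activity at least 20% away from the 100% baseline, either lowered as inhibitor or raised as activator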;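 note: 0% = unlabeled GTP competition control and 100% = no-compound control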
# Target sequence (P01112 whole entry, looked up): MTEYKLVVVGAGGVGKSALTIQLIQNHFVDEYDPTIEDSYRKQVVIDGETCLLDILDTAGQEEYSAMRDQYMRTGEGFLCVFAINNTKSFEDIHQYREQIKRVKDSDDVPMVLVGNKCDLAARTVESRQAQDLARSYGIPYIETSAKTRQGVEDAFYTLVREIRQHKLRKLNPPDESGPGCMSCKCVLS
# Rac1 wt modul: human Rac1 wildtype GTP binding, inhibitors and activators | 190,000 tested, 0.27% active | P63000 | GTP binding activity (% of control), % at 10 µM | GST-Rac1 beads, fluorescent GTP binding, flow cytometry; actives lie on both sides; 0 = cold GTP competed, 100 = untreated;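 active = GTP binding activity at least 20 points away from the 100% control level, either lower or higher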
# Cdc42 wt GTP: human Cdc42 wildtype GTP binding change, either direction. P60953. GST-Cdc42 beads, Bodipy-GTP binding, flow cytometry; actives lie on both sides. percent activity (GTP binding), % at 10 µM. 190,000 tested, 0.2% active;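 active = percent activity GTP binding at least 20 points away from the 100% baseline, either down as inhibitor or up as activator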;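 note: median bead fluorescence of bound Bodipy-FL-GTP at 100 nM; 0% = excess unlabeled GTP control and 100% = no compound control; below 100% means less GTP binding so inhibitor and above means activator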
# Target sequence (P60953 whole entry, looked up): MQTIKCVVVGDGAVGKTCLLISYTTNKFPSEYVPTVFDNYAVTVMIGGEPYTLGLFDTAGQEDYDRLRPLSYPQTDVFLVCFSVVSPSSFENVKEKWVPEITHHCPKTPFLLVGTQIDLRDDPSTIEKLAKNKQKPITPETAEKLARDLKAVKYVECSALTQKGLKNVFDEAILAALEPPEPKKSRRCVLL
# Rac1 act GTP bind: human Rac1 activated mutant GTP binding change | 190,000 tested, 0.11% active | P63000 | AID 764 | GST-Rac1 activated beads, fluorescent GTP binding, flow cytometry; actives lie on both sides; 100% means binding = to untreated wells | percent activity (GTP binding), % at 10 µM;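 active = GTP binding at least 20 percentage points away from the 100% baseline, in either direction, so actives lie on both sides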
# Rab7 wt modul: dog Rab7 wildtype GTP binding, inhibitors and activators; GST-Rab7 beads, fluorescent GTP binding, flow cytometry; actives lie on both sides; untreated = 100%, excess cold GTP = 0%; GTP binding activity (percent of control), % at 10 µM; 190,000 tested, 0.055% active;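 active = fluorescent GTP binding to Rab7 beads changed by at least 20 points from the 100% baseline, either direction, mostly lower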;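 note: median green fluorescence of bound Bodipy-FL-GTP per Rab7 bead population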
# Rab2A wt mod: changes GTP binding to wildtype dog Rab2A, up or down | GST-Rab2 wt beads, Bodipy-GTP binding, flow cytometry | GTP binding activity, % at 10 µM | P61105 | AID 760 | 190,000 tested, 0.19% active;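 active = GTP binding activity at least 20 points away from 100%, either lowered or raised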;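 note: 0% = beads with excess unlabeled GTP and 100% = no-compound control corrected for plate trend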
# The depositor's hits bear a star; ? = inconclusive; [ ] = dose if it differs, or a comment. The list is not random: actives were taken first. Their share in the collection is about 0.38%.
SMILES,HRas wt GTP bind,Rac1 wt modul,Cdc42 wt GTP,Rac1 act GTP bind,Rab7 wt modul,Rab2A wt mod
COc1ccccc1-c1c(C)[nH]n2c(=O)c(Cc3ccccc3)c(C)nc12,95,98,100,95,94,96
Cc1c(C(=O)N2CCOCC2)oc2ccc(S(=O)(=O)N3CCCC3)cc12,103,103,102,100,100,103
NC1=NC(=O)/C(=C/c2cn(CCC(=O)O)nc2-c2ccc(Cl)cc2)S1,81,77*,85,85,89,81
Cc1ccc(-n2c3nc(=O)[nH]c(=O)c-3cc3cc([N+](=O)[O-])ccc32)cc1,82,77*,80,80,87,82
Cc1nc(Nc2ccc(C(=O)O)cc2)nc(Nc2ccc(C(=O)O)cc2)c1[N+](=O)[O-],60*,62*,55*,77*,84,55*
O=C(CCCCCNc1nc(=S)[nH]c2ccccc12)N1CCN(c2ccccn2)CC1,91,91,91,98,94,91
Cc1ccc(Nc2n[nH]c(C)c2[N+](=O)[O-])c(C)c1,154*[activator],111,116,?,?,192*[activator]
N#C/C(=C\c1ccncc1)c1nc2ccccc2[nH]1,43*,31*,41*,35*,26*,42*
Cc1cccc(-c2nnc3n2N=C(c2ccccc2)CS3)c1,95,100,88,96,92,94
Nc1c(S(=O)(=O)c2cccs2)c2nc3ccccc3nc2n1/N=C/c1cccc(O)c1,47*,64*,45*,64*,73*,46*
Cc1cc(C)c(S(=O)(=O)N2CCCOC2CNC(=O)C(=O)NCc2ccncc2)c(C)c1 (configuration not stated),101,105,104,101,106,101
COc1ccc(CC(=O)Nc2ccc(C(=O)Nc3nccs3)cc2)cc1OC,77*,82,73*,89,94,73*
S=c1[nH]nc(-c2ccco2)n1-c1ccccc1Cl,84,77*,79*,79*,88,85
N#CC(C#N)=C1C=CC=CN1/C(=C\c1ccccc1)C(=O)c1cccs1,96,98,81,90,99,95
COc1ccc(OCC(=O)Nc2nonc2NC(=O)COc2ccc(OC)cc2)cc1,85,79*,84,88,95,82
CC1(C)CC2CC(C)(CN2C(=O)c2cccs2)C1 (configuration not stated),100,157*[activator],133*[activator],113,100,104
O=C(Nc1cccc(Cl)c1)N1CCN(c2ncccn2)CC1,109,125*[activator],114,104,108,111
CCNC(=O)c1cc2c(=O)n3cccc(C)c3nc2n(CCc2ccccc2)c1=N,71*,81,71*,82,87,72*
CCOC(=O)c1c2c3c(cccc3[nH]c1=O)C(=O)c1ccccc1-2,66*,76*,63*,80,84,65*
COc1cc2c(cc1OC)-c1cc(NC3CCCCCCC3)nc(=O)n1CC2,77*,89,77*,88,91,80
COc1ccc(N(CC(=O)Nc2cccc(C)c2C)S(=O)(=O)c2c(C)n[nH]c2C)cc1,84,81,83,88,87,79*
CC(Oc1ccc(F)cc1)C(O)CCN(C)C (configuration not stated),100,103,104,94,100,97
COc1ccc(/C=N/NC(=O)CN(Cc2ccccc2)S(=O)(=O)c2ccc3c(c2)OCCO3)cc1,91,89,95,94,92,88
Nc1nonc1-c1nc2ccccc2n1CC(=O)N/N=C/c1ccc(-c2ccccc2C(=O)O)o1,84,77*,85,86,86,82
Cc1ccc(OCCn2cnc3cc([N+](=O)[O-])ccc3c2=O)cc1,82,90,79*,87,100,79*
SMILES,HRas wt GTP bind,Rac1 wt modul,Cdc42 wt GTP,Rac1 act GTP bind,Rab7 wt modul,Rab2A wt mod
COC(=O)c1ccc(COc2ccc(/C=C(\C#N)c3nc4ccccc4[nH]3)cc2OC)o1,99,102,101,98,99,101
COc1cc(/C=N/N=C2/SCC(=O)N2c2ccc(O)cc2)ccc1O,95,100,101,96,99,99
CCCc1cc(NC(=O)CCl)n(-c2ccccc2)n1,97,98,100,97,98,99
COc1cccc(NC(=O)CN2CCN(c3ccc(F)cc3)CC2)c1,97,95,96,95,98,97
Cc1cc(C)nc(Nc2nc(=O)c3ccccc3s2)n1,110,165*[activator],135*[activator],114,104,117
COc1ccc(OCCN2C(=O)c3ccccc3C2=O)cc1,93,127*[activator],111,107,96,106
CC(=O)c1ccc(N2CCN(C(=O)c3ccc4c(=O)n(-c5ccccc5)c(=O)[nH]c4c3)CC2)cc1,108,121*[activator],105,106,104,107
O=C(Oc1c(Br)cc(C(=S)N2CCOCC2)cc1Br)c1ccc(Cl)cc1,80,80,75*,77*,88,78*
CCCCNC(=S)Nc1ccc2[nH]c(=O)[nH]c2c1,95,95,97,95,97,97
Cc1ccc(/C=C2\SC(=S)N(C(Cc3ccccc3)C(=O)O)C2=O)cc1 (configuration not stated),85,83,82,80,92,79*
CCOc1cc(OCC)cc(C(=O)NCCCN2CCOCC2)c1,99,103,101,95,97,98
CCOCCOC(NC(=O)c1ccccc1)(C(F)(F)F)C(F)(F)F,101,104,100,101,104,99
Cc1ccc(S(=O)(=O)N(C)C)cc1NC(=O)COC(=O)c1ccc(Cl)cc1,105,144*[activator],113,109,109,108
Cc1ccc(-n2c(C)nn(Cc3ccc([N+](=O)[O-])cc3)c2=O)cc1,101,99,94,95,103,98
FC(F)c1nc2ccccc2[nH]1,100,101,100,97,100,99
CCOC(=O)c1cc(-c2ccc(OC(F)F)cc2)nc2c1c(=O)[nH]c(=O)n2C,95,97,92,97,95,97
N#Cc1c(Nc2ccccc2)c(/C=N/NCCO)c[nH]c1=O,99,96,95,94,96,99
O=S(=O)(Nc1ncn[nH]1)c1ccc2ccccc2c1,113,126*[activator],121*[activator],113,112,110
CC(C)(C)C(C(=O)O)N1CCS(=O)(=O)CC1 (configuration not stated),97,102,97,101,97,100
Cc1sc2nc3ccc(NCc4ccco4)nn3c(=O)c2c1C,34*,22*,28*,30*,18*,27*
